The source of these data is PubChem BioAssay (EPA / NIEHS).

A short description of test [1]: BSK_4H_Eotaxin3: BioMAP Diversity Plus: 4H Assay for Eotaxin 3 Biomarker Activity (AID 2283000; active = hit-call score of the fitted dose curve at least 0.9, where 1 is the maximum; inactive = score below 0.9;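 for outcome: CCL26 protein level quantified by ELISA in parallel with SRB cytotoxicity check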). The settings on record: primary human endothelial cells (HUVEC); actives raise or lower the signal. A digest of the protocol: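 Endothelial primary cells (human umbilical vein) exposed to compound for 24 h. ELISA detection of Eotaxin-3.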
Test [2] addresses human Peroxisome Proliferator-activated Receptor alpha (PPARa), PPARA (gene 5465) (UniProt Q07869). Put plainly: ATG_PPARa_TRANS: Attagene TRANS-FACTORIAL HepG2 Assay for human Peroxisome Proliferator-activated Receptor alpha (PPARa) (AID 2283001).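 For AC50: potency for gain of reporter signal over DMSO so agonist or activator.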 A digest of the protocol: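 Transfected HepG2 cells treated with test chemical for 24 h. RNA isolated, reverse-transcribed with oligo(dT), PCR-amplified, FAM-labelled and HpaI-digested. Fragments sized by capillary electrophoresis; gain-of-signal fit relative to DMSO.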

In test [3] the target is human Peroxisome Proliferator-activated Receptor delta (PPARd), PPARD (gene 5467) (UniProt Q03181). The experiment in a line: ATG_PPARd_TRANS: Attagene TRANS-FACTORIAL HepG2 Assay for human Peroxisome Proliferator-activated Receptor delta (PPARd) (AID 2283002). A digest of the protocol:
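Read-out is induced reporter mRNA, quantified by RT-PCR with fluorescent labelling and capillary electrophoresis after 24 h dosing. Cells are HepG2 transiently carrying multiple GAL4-UAS reporter units driven by exogenous NR-GAL4 chimeras; DMSO serves as baseline.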

Read-out in test [4]: Intercellular Adhesion Molecule 1 (ICAM1), ICAM1 (gene 3383)
Put plainly: BSK_3C_ICAM1: BioMAP Diversity Plus: 3C Assay for Intercellular Adhesion Molecule 1 (ICAM1) Biomarker Activity (AID 2283003; active = hit-call score of the fitted dose curve at least 0.9, where 1 is the maximum; inactive = score below 0.9). The settings on record: primary human endothelial cells (HUVEC); actives raise or lower the signal. Put shortly: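 Using DMSO as baseline, bidirectional curve fitting was applied to ICAM-1 ELISA signals from HUVEC in the 3C system, measured 24 h after compound addition.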

Test [5] deals with human Retinoic Acid Receptor beta (RARb), RARB (gene 5915) (UniProt P10826). The experiment in a line: ATG_RARb_TRANS: Attagene TRANS-FACTORIAL HepG2 Assay for human Retinoic Acid Receptor beta (AID 2283004). Put shortly:
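HepG2, transient MRTU transfection, NR–Gal4 chimera, 24 h treatment; RT-PCR plus CE fluorescence detection of reporter mRNA; gain of signal vs DMSO.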

Test [6] in a line: BSK_3C_Proliferation: Cell Proliferation Assessment in the BioMAP Diversity Plus: 3C Assay (AID 2283006; active = hit-call score of the fitted dose curve at least 0.9, where 1 is the maximum; inactive = score below 0.9;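 for AC50: potency may reflect either rise or fall in cell number versus DMSO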). The settings on record: primary human endothelial cells (HUVEC). Put shortly: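 Measured here: sulforhodamine B (0.1%) staining of TCA-fixed sub-confluent umbilical vein endothelial cultures 48 h post-dosing, absorbance 560 nm. DMSO served as negative control and baseline; both signal gain and loss were modelled.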

Test [7] has as its target Peroxisome proliferator-activated receptor gamma (Homo sapiens) (UniProt P37231). The experiment in a line: ATG_PPARg_TRANS: Attagene TRANS-FACTORIAL HepG2 Assay for human Peroxisome Proliferator-activated Receptor-gamma (PPARg) (AID 2283007). Put shortly: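 A TRANS-format multiplexed reporter assay measures activity of an exogenous chimeric NR-Gal4 protein in HepG2 cells. After 24 h of chemical exposure, reporter transcripts are amplified, fluorescently labelled and sized by capillary electrophoresis, with gain of signal scored against DMSO.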

For test [8], the target named is Nuclear receptor subfamily 1 group I member 2 (Homo sapiens) (UniProt O75469). Put plainly: ATG_PXR_TRANS: Attagene TRANS-FACTORIAL HepG2 Assay for human Pregnane X Receptor (PXR) (AID 2283008). A digest of the protocol:
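Transactivation by exogenous PXR–GAL4 fusion measured as reporter transcript induction after 24 h compound treatment of transfected human HepG2 cells. Read-out via RT-PCR and capillary electrophoresis of labelled fragments, fitted upward relative to DMSO.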

The target of test [9] is human RAR-related Orphan Receptor gamma (RORg), RORC (gene 6097) (UniProt P51449). The experiment in a line: ATG_RORg_TRANS: Attagene TRANS-FACTORIAL HepG2 Assay for human RAR-related Orphan Receptor gamma (RORg) (AID 2283011). Put shortly:
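Activity is scored as increase in GAL4-UAS reporter mRNA over DMSO, detected by fluorescent RT-PCR and capillary electrophoresis in HepG2 cells transiently expressing a RORg-Gal4 chimera, 24 h after dosing.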

Test [10] deals with Retinoic acid receptor RXR-alpha (Homo sapiens) (UniProt P19793). Put plainly: ATG_RXRa_TRANS: Attagene TRANS-FACTORIAL HepG2 Assay for human Retinoid X Receptor alpha (RXRa) (AID 2283012). Put shortly: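 Chimeric NR-GAL4 trans-activation in HepG2, 24 h treatment; reporter transcripts quantified by fluorescence on capillary electrophoresis, analysed for upward change from DMSO.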
Chain of Retinoic acid receptor RXR-alpha (Homo sapiens) (P19793 whole entry, looked up, the tested form may be a part): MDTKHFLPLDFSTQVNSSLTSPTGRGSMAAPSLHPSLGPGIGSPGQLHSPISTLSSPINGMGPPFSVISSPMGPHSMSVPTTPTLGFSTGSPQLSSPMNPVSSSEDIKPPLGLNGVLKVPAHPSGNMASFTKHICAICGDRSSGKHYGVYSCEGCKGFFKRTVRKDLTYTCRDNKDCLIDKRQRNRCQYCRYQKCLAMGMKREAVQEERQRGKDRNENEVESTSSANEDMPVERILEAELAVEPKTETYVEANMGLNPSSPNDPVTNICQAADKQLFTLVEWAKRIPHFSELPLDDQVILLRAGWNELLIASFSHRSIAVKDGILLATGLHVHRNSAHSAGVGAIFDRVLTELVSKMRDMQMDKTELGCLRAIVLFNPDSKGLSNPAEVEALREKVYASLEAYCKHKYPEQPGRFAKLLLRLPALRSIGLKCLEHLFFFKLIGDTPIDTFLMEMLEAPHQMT

Test [11] has as its target human Retinoid X Receptor beta (RXRb), RXRB (gene 6257) (UniProt P28702). The experiment in a line: ATG_RXRb_TRANS: Attagene TRANS-FACTORIAL HepG2 Assay for human Retinoid X Receptor beta (RXRb) (AID 2283013). A digest of the protocol:
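After a 24 h incubation with test chemical, transfected HepG2 cells carrying NR-Gal4 fusions and GAL4-UAS reporter transcription units yield RNA whose reporter cDNA is FAM-labelled, HpaI-cut and sized by capillary electrophoresis; increases over DMSO are scored.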

For test [12], the target named is human Thyroid Receptor alpha (THRa1), THRA (gene 7067) (UniProt P10827). Put plainly: ATG_THRa1_TRANS: Attagene TRANS-FACTORIAL HepG2 Assay for human Thyroid Receptor alpha (THRa1) (AID 2283014). A digest of the protocol:
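First, HepG2 cells receive multiple GAL4-UAS reporter units and the chimeric receptor. They are then dosed for 24 h, after which RNA is reverse-transcribed, amplified, labelled, HpaI-cut and sized by capillary electrophoresis; gain relative to DMSO is scored.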

Read-out in test [13]: Interleukin-1 alpha (IL1a), IL1A (gene 3552)
The experiment in a line: BSK_BE3C_IL1a: BioMAP Diversity Plus: BE3C Assay for Interleukin-1 alpha (IL1a) Biomarker Activity (AID 2283016; active = hit-call score of the fitted dose curve at least 0.9, where 1 is the maximum; inactive = score below 0.9). The note with it: primary human bronchial epithelial cells; actives raise or lower the signal. Put shortly:
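Measured in human lung primary bronchial epithelial cells: IL-1a by ELISA at 24 h after dosing, with bidirectional fitting against DMSO.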

Read-out in test [14]: Monocyte Chemoattractant Protein-1 (MCP1), CCL2 (gene 6347)
Put plainly: BSK_3C_MCP1: BioMAP Diversity Plus: 3C Assay for Monocyte Chemoattractant Protein-1 (MCP1) Biomarker Activity (AID 2283017; active = hit-call score of the fitted dose curve at least 0.9, where 1 is the maximum; inactive = score below 0.9). The settings on record: primary human endothelial cells (HUVEC); actives raise or lower the signal. Put shortly: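 Endothelial cells from human umbilical vein are dosed with chemical, cultured 24 h, then assayed for MCP-1 by ELISA; both increases and decreases are modelled against DMSO controls.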

Read-out in test [15]: Monocyte Chemoattractant Protein-1 (MCP1), CCL2 (gene 6347)
The experiment in a line: BSK_4H_MCP1: BioMAP Diversity Plus: 4H Assay for Monocyte Chemoattractant Protein-1 (MCP1) Biomarker Activity (AID 2283018; active = hit-call score of the fitted dose curve at least 0.9, where 1 is the maximum; inactive = score below 0.9). The note with it: primary human endothelial cells (HUVEC); actives raise or lower the signal. A digest of the protocol: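 Primary human umbilical vein endothelium is exposed to chemical for 24 h before MCP-1 is assayed by ELISA. Concentration-response fitted bidirectionally relative to DMSO.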

Read-out in test [16]: Interleukin-8 (IL8), CXCL8 (gene 3576)
The experiment in a line: BSK_3C_IL8: BioMAP Diversity Plus: 3C Assay for Interleukin-8 (IL8) Biomarker Activity (AID 2283020; active = hit-call score of the fitted dose curve at least 0.9, where 1 is the maximum; inactive = score below 0.9). The settings on record: primary human endothelial cells (HUVEC); actives raise or lower the signal. Put shortly: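 Using DMSO-treated wells as the baseline, bidirectional curve fitting was applied to ELISA-measured IL-8 from human umbilical vein endothelial cultures sampled 24 h after compound addition.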

Read-out in test [17]: Monokine induced gamma interferon (MIG), CXCL9 (gene 4283)
The experiment in a line: BSK_3C_MIG: BioMAP Diversity Plus: 3C Assay for Monokine induced gamma interferon (MIG) Biomarker Activity (AID 2283021; active = hit-call score of the fitted dose curve at least 0.9, where 1 is the maximum; inactive = score below 0.9;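 for AC50: MIG protein level measured by immunoassay in the treated endothelial cultures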). The note with it: primary human endothelial cells (HUVEC); actives raise or lower the signal. A digest of the protocol: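 ELISA-measured MIG in dosed HUVEC 3C cultures at 24 h, analysed by bidirectional fitting with DMSO defining baseline activity.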

Read-out in test [18]: E-selectin (Homo sapiens) (UniProt P16581)
Put plainly: BSK_3C_Eselectin: BioMAP Diversity Plus: 3C Assay for Eselectin Biomarker Activity (AID 2283015; active = hit-call score of the fitted dose curve at least 0.9, where 1 is the maximum; inactive = score below 0.9;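 for outcome: cell surface E-selectin protein quantified by ELISA 24 h after dosing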). The settings on record: primary human endothelial cells (HUVEC); actives raise or lower the signal. Put shortly:
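Human vascular endothelium from umbilical vein is exposed to test chemicals for 24 h. E-selectin levels are read by ELISA and compared with DMSO controls.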

Read-out in test [19]: Human Leukocyte Antigen - DR isotype (HLADR), HLA-DRA (gene 3122)
The experiment in a line: BSK_3C_HLADR: BioMAP Diversity Plus: 3C Assay for Human Leukocyte Antigen - DR isotype (HLADR) Biomarker Activity (AID 2283019; active = hit-call score of the fitted dose curve at least 0.9, where 1 is the maximum; inactive = score below 0.9). The note with it: primary human endothelial cells (HUVEC); actives raise or lower the signal. Put shortly: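 Endothelial cells from human umbilical vein are treated with test chemical; after 24 h, HLA-DR levels are measured by ELISA. Data are fitted in both directions using DMSO as the baseline.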

Test [20] addresses Retinoic acid receptor alpha (Homo sapiens) (UniProt P10276). The experiment in a line: ATG_RARa_TRANS: Attagene TRANS-FACTORIAL HepG2 Assay for human Retinoic Acid Receptor alpha (RARa) (AID 2283005). Put shortly:
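Reporter transcripts, measured by RT-PCR with fluorescent labeling and capillary electrophoresis after 24 h dosing, reflect activity of an exogenous human RARa–GAL4 fusion in transiently transfected HepG2. Fitted for increase relative to DMSO.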

Structures are written as SMILES. Results filed as inconclusive are left out. Some structures have more than one record in an assay (separate samples or runs), and their calls can disagree. Calls of active or inactive are those of the source. Rule for the calls, unless noted: active = hit-call score of the fitted dose curve at least 0.9, where 1 is the maximum; inconclusive = response in the unintended direction; inactive = score below 0.9.

Chain of Peroxisome proliferator-activated receptor gamma (Homo sapiens) (P37231 whole entry, looked up, the tested form may be a part): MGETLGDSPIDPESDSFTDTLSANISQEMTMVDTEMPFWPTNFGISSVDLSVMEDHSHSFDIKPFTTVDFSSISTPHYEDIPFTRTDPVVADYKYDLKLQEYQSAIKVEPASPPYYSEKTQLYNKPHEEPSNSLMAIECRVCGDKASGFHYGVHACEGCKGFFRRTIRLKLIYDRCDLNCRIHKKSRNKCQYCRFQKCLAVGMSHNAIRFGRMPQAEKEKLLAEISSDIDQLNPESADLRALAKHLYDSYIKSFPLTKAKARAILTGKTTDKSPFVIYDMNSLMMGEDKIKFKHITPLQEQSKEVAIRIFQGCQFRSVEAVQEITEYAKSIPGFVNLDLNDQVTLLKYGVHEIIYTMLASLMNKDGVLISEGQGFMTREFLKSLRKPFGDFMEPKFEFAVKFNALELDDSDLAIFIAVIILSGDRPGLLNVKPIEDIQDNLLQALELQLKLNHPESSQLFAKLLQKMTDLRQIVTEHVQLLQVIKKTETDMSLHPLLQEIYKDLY
Chain of Nuclear receptor subfamily 1 group I member 2 (Homo sapiens) (O75469 whole entry, looked up, the tested form may be a part): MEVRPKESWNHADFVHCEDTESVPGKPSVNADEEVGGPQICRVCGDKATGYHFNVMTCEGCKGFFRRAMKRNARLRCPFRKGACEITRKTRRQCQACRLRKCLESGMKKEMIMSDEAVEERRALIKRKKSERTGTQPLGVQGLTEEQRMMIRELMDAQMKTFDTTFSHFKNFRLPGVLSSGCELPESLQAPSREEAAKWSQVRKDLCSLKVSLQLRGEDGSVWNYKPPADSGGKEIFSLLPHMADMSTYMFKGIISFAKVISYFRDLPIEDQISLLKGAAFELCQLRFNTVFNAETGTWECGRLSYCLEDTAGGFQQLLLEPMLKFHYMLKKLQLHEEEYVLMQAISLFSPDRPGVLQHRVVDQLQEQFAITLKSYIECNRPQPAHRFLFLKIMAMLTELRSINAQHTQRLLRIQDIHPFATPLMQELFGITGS
Chain of E-selectin (Homo sapiens) (P16581 whole entry, looked up): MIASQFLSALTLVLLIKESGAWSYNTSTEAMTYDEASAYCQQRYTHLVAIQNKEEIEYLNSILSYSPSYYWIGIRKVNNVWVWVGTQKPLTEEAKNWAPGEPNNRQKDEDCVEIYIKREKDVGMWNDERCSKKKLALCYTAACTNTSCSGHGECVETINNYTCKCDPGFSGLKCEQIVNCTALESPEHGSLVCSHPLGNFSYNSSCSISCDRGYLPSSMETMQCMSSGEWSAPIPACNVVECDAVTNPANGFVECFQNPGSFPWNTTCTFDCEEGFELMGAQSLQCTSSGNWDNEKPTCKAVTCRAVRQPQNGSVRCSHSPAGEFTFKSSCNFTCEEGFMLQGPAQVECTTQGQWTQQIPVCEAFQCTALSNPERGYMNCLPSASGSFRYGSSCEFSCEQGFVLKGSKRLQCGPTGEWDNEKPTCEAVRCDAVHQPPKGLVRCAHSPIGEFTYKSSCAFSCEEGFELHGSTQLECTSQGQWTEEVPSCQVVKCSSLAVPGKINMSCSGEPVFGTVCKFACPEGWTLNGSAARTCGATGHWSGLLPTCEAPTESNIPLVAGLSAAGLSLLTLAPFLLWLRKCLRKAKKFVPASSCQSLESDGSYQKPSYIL
Chain of human Retinoid X Receptor beta (RXRb), RXRB (gene 6257) (P28702 whole entry, looked up, the tested form may be a part): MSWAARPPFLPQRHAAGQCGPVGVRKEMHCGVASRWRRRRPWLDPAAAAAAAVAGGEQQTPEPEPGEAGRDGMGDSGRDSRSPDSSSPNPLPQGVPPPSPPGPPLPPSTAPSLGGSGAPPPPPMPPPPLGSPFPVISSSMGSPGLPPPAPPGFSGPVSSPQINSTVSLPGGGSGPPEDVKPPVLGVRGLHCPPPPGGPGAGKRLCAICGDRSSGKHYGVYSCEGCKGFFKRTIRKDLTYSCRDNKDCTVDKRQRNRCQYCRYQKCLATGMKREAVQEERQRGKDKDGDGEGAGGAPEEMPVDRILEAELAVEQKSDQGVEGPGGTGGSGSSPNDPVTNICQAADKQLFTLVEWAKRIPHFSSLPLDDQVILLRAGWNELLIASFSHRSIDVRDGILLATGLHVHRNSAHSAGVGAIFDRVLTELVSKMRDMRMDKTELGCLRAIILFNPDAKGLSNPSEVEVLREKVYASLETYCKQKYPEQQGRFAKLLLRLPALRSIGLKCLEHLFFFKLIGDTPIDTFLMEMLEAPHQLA
Chain of human Thyroid Receptor alpha (THRa1), THRA (gene 7067) (P10827 whole entry, looked up, the tested form may be a part): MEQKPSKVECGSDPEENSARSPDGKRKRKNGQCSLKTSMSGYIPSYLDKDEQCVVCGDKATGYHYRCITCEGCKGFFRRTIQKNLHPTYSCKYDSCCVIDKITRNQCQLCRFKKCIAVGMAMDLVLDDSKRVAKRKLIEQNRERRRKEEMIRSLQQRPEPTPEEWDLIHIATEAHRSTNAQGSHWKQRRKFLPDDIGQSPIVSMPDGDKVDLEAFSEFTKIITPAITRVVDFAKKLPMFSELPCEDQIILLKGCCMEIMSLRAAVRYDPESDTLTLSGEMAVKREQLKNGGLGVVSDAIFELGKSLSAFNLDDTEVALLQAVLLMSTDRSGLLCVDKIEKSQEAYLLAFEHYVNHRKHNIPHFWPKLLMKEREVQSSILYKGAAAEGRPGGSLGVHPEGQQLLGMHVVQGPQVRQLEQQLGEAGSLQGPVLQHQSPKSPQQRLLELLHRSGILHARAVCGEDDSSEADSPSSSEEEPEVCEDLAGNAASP
Chain of human Peroxisome Proliferator-activated Receptor alpha (PPARa), PPARA (gene 5465) (Q07869 whole entry, looked up, the tested form may be a part): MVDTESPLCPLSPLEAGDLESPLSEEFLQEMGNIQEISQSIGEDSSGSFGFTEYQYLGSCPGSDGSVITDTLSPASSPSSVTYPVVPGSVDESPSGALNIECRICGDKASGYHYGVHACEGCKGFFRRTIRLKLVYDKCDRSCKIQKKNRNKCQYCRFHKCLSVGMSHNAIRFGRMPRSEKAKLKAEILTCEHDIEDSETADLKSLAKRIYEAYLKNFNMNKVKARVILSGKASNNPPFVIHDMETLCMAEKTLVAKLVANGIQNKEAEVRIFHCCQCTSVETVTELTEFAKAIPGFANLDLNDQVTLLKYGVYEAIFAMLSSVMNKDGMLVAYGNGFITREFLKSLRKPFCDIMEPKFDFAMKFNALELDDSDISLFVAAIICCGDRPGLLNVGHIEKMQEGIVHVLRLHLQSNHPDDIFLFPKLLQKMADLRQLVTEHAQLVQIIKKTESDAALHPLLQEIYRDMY
Chain of human Peroxisome Proliferator-activated Receptor delta (PPARd), PPARD (gene 5467) (Q03181 whole entry, looked up, the tested form may be a part): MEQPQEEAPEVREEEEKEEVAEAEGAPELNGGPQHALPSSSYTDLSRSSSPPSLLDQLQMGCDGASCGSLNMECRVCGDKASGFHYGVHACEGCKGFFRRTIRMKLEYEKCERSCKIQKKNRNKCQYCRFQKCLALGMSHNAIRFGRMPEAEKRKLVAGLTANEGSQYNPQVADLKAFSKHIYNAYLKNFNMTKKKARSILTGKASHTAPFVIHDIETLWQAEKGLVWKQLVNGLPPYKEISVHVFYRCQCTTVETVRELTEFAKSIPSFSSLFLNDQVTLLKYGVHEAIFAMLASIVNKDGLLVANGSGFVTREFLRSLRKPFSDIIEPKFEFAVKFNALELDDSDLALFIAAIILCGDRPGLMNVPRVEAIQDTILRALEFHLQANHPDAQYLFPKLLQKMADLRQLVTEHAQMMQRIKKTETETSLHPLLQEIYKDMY
Chain of human Retinoic Acid Receptor beta (RARb), RARB (gene 5915) (P10826 whole entry, looked up, the tested form may be a part): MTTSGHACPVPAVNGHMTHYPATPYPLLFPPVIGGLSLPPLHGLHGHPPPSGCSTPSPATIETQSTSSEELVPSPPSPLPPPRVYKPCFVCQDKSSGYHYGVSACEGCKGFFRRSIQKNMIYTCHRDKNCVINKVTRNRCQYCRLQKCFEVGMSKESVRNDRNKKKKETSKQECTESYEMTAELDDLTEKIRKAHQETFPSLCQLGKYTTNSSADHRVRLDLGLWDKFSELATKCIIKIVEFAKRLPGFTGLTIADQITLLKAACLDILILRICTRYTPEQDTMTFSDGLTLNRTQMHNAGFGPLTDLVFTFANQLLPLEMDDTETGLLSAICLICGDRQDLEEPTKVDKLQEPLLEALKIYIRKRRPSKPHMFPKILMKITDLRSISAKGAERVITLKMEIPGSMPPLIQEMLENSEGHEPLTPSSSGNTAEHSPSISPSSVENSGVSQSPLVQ
Chain of human RAR-related Orphan Receptor gamma (RORg), RORC (gene 6097) (P51449 whole entry, looked up, the tested form may be a part): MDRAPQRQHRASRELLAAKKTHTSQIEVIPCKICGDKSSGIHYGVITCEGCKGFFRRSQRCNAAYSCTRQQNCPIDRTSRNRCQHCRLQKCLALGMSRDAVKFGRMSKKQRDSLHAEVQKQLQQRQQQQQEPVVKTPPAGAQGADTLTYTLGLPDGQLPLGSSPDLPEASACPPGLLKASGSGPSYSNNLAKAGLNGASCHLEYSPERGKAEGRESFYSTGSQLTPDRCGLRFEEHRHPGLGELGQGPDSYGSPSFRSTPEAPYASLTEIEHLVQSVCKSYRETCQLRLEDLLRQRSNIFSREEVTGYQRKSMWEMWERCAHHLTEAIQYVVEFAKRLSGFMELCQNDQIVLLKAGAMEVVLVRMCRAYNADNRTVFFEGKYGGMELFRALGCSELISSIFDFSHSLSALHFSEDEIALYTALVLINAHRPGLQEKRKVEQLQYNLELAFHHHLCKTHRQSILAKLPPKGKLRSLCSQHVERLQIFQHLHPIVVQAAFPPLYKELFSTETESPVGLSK

Turning to `CN(C)CCO`, the outcome in test [1], in test [2], in test [3], in [4], in test [5] and in [6] was inactive. In addition, the compound was called inactive in test [7], in test [8], in test [9], in [10], in test [11] and in test [12]. Also, the result in test [13], in test [14], in [15], in test [16] and in [17] was inactive.

Consider `CCNc1nc(NC(C)C)nc(SC)n1`, for which the outcome in [1], in [2], in [3], in test [4], in test [6] and in test [7] was inactive. Further, the outcome in test [8], in test [10], in test [11], in test [12], in test [18] and in test [13] was inactive. The result in [14], in test [15], in test [16] and in test [17] was inactive.

Take `COS(=O)(=O)OC`: the result in test [1], in [2], in test [3], in [4], in [6] and in test [10] was inactive. Further, the compound was called inactive in [11], in [12], in test [13], in [14], in test [15] and in test [16]. Also, in test [17], the outcome was inactive.

Take `ClC(Cl)=C(c1ccc(Cl)cc1)c1ccc(Cl)cc1`: the concentration at half-maximal activity (AC50) – broadly, the concentration giving half of the maximal activity seen – in [1] is 31.2 µM (active); in test [2], 26.2 µM (active); in test [4], 34 µM (active); in [8] it was 6.11 µM (active) [middle of 4 runs]; in [11], 17.5 µM (active) [middle of 4 runs]; in test [15], 20 µM (active). For the same compound, the values for the AC50 in [19], in test [16] and in [17] were 30.5 µM (active), 32.1 µM (active) and 35 µM (active), respectively. The result in test [2], in [3], in test [7], in test [10], in test [12] and in test [13] was inactive.

In the case of `Cc1cc2c3c(c1)C(c1ccccc1)=N[C@@H](NC(=O)c1ccncc1)C(=O)N3CC2`, the result in test [1], in test [2], in [3], in test [4], in test [5] and in test [6] was inactive. In addition, the result in test [9], in test [10], in [18], in test [13], in test [15] and in [16] was inactive. Moreover, the result in test [17] was inactive. For the same compound, the AC50 in test [7] was 1.71 µM (active); in [8] it was 2.54 µM (active).

Consider `CCC(C)c1cc([N+](=O)[O-])cc([N+](=O)[O-])c1O` (stereo not drawn), for which the AC50 in test [1] is 11.3 µM (active); in test [2] it was 49.6 µM (active); in test [6], 8.95 µM (active); in test [7], 17.3 µM (active); in test [8], 26.9 µM (active); in test [18], 8.02 µM (active). Further, the figures for the AC50 in [14], in test [15] and in test [16] were 9.99 µM (active), 5.15 µM (active) and 7.38 µM (active), respectively. The compound was called inactive in test [3], in [4], in test [20], in test [10], in test [11] and in test [12]. In addition, the result in [13] and in [17] was inactive.
